The results in this text go back to ChEMBL document CHEMBL2218924, “A broad activity screen in support of a chemogenomic map for kinase signalling research and drug discovery” (Biochem J, 2013).

In test [1] the target is Ribosomal protein S6 kinase alpha-1 (Homo sapiens) (UniProt Q15418). Conditions: at 1 µM.
Test [2] has the same target. Conditions: at 10 µM.
The target of test [3] is Ribosomal protein S6 kinase alpha-3 (Homo sapiens) (UniProt P51812). Conditions: at 1 µM.
The target is the same in test [4]. Conditions: at 10 µM.
For test [5], the target named is Ribosomal protein S6 kinase alpha-2 (Homo sapiens) (UniProt Q15349). Conditions: at 10 µM.
For test [6], the target named is Ribosomal protein S6 kinase alpha-6 (Homo sapiens) (UniProt Q9UK32). Conditions: at 1 µM.
Test [7] shares this target. Particulars: at 10 µM.
In test [8] the target is Mitogen-activated protein kinase 14 (Homo sapiens) (UniProt Q16539). Conditions: at 10 µM.
Test [9] addresses T1, Serine/threonine-protein kinase Sgk2 (Homo sapiens) (UniProt Q9HBY8).
T1 sequence (whole entry): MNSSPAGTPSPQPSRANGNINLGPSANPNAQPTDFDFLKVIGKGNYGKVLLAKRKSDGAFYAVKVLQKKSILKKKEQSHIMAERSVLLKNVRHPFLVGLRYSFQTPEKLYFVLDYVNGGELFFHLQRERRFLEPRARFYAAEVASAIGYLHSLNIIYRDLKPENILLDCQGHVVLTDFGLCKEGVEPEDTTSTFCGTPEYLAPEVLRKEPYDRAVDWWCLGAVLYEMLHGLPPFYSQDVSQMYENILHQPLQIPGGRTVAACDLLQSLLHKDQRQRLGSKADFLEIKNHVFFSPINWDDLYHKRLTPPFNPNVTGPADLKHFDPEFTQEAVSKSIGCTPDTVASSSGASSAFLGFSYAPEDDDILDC
Conditions: at 1 µM.

Test [10] has as its target T2, Mitogen-activated protein kinase 13 (Homo sapiens) (UniProt O15264).
T2 sequence (whole entry): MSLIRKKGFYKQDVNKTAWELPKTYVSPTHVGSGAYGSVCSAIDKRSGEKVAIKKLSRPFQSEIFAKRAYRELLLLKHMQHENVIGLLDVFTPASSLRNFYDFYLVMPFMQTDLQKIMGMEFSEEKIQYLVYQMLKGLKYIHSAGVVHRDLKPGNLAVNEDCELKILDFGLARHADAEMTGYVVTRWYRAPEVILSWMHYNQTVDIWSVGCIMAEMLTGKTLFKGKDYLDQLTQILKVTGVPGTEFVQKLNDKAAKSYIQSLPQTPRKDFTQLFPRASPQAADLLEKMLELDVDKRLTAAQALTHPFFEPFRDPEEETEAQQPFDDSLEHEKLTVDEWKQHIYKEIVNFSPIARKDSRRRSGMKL
Particulars: at 1 µM.

Test [11] deals with T2, Mitogen-activated protein kinase 13 (Homo sapiens). Particulars: at 10 µM.
Test [12] has as its target T1, Serine/threonine-protein kinase Sgk2 (Homo sapiens). Conditions: at 10 µM.
In test [13] the target is Serine/threonine-protein kinase SIK1 (Homo sapiens) (UniProt P57059). Conditions: at 1 µM.
Test [14] deals with Ribosomal protein S6 kinase alpha-2 (Homo sapiens) (UniProt Q15349). Particulars: at 1 µM.
Test [15] has as its target Mitogen-activated protein kinase 14 (Homo sapiens) (UniProt Q16539). Particulars: at 1 µM.
The target in test [16] is T3, Serine/threonine-protein kinase Sgk3 (Homo sapiens) (UniProt Q96BR1).
T3 sequence (whole entry): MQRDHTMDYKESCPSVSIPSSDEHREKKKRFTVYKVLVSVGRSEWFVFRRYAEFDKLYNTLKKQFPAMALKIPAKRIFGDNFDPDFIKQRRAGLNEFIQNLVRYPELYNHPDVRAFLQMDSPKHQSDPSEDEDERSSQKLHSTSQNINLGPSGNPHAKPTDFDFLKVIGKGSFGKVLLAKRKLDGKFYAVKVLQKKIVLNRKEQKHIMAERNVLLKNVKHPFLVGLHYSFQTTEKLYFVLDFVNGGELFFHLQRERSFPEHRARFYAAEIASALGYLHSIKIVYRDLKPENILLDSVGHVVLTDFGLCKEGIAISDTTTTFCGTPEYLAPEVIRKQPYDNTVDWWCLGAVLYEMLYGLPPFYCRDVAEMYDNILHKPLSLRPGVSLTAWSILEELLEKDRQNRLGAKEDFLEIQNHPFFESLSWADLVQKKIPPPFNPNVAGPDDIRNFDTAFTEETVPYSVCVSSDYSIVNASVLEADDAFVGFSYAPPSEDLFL
Conditions: at 10 µM.

Test [17] deals with Mitogen-activated protein kinase 11 (Homo sapiens) (UniProt Q15759). Particulars: at 10 µM.
Test [18] addresses T4, Serine/threonine-protein kinase Sgk1 (Homo sapiens) (UniProt O00141).
T4 sequence (whole entry): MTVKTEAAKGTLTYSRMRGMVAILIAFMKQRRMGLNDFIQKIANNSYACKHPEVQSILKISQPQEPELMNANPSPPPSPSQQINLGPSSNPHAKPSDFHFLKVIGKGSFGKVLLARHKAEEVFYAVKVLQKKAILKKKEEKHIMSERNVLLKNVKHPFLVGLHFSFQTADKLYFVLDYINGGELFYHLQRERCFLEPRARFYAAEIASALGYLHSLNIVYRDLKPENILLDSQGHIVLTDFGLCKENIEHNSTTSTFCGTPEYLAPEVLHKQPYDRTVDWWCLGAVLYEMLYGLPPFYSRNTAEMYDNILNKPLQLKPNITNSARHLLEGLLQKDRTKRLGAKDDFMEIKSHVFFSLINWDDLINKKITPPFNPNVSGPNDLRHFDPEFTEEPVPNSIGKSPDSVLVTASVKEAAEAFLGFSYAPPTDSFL
Conditions: at 1 µM.

For test [19], the target named is T4, Serine/threonine-protein kinase Sgk1 (Homo sapiens). Conditions: at 10 µM.
Test [20] has as its target Mitogen-activated protein kinase 11 (Homo sapiens) (UniProt Q15759). Conditions: at 1 µM.

Ribosomal protein S6 kinase alpha-3 (Homo sapiens), sequence (P51812 whole entry): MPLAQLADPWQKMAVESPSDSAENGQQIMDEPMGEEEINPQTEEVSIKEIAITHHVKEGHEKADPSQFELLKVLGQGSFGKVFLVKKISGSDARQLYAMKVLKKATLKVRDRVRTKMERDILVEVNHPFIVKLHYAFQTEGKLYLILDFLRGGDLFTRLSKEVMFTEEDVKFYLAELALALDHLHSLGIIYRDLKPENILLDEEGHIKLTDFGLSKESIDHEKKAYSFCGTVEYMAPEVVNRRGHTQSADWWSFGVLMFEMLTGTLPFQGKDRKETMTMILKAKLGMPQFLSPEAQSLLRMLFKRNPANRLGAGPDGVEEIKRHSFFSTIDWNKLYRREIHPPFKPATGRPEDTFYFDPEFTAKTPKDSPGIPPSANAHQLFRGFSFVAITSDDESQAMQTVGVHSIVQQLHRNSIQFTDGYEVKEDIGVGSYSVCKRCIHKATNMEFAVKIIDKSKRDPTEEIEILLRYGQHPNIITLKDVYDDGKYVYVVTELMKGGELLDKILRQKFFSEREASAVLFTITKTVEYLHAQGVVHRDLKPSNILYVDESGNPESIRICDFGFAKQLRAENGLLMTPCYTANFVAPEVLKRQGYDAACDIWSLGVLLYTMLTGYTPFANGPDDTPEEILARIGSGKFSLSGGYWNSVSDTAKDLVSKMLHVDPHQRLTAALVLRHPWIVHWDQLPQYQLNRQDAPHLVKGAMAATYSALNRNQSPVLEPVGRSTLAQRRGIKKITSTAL
Ribosomal protein S6 kinase alpha-6 (Homo sapiens), sequence (Q9UK32 whole entry): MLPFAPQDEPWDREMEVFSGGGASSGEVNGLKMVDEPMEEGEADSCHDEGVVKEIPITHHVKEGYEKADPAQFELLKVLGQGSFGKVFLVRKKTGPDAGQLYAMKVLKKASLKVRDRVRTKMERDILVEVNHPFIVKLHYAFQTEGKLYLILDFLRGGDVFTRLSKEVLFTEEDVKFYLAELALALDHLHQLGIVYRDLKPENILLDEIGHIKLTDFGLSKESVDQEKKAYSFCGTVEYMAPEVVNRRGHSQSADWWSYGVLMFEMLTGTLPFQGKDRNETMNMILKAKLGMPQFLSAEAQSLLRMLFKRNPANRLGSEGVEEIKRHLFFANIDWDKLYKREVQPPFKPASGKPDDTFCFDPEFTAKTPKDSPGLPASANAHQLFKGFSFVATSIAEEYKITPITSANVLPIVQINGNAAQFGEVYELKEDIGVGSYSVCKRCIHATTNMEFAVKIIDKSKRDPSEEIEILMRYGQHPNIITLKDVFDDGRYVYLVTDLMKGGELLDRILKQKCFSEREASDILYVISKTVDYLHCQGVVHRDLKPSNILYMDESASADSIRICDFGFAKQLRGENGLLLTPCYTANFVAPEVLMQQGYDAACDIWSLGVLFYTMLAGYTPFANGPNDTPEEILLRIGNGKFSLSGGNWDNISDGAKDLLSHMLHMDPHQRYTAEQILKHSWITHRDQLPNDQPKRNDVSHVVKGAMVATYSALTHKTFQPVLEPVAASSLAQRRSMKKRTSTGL
Mitogen-activated protein kinase 14 (Homo sapiens), sequence (Q16539 whole entry): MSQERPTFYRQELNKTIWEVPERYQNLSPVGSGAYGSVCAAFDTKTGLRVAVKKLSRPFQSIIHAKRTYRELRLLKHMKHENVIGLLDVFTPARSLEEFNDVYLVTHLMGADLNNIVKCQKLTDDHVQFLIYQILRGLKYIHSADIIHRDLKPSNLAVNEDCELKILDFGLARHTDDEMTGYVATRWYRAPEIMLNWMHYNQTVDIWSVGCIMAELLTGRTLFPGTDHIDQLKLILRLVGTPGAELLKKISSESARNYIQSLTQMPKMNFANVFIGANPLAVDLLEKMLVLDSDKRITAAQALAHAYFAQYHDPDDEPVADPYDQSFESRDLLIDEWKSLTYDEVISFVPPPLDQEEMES
Ribosomal protein S6 kinase alpha-1 (Homo sapiens), sequence (Q15418 whole entry): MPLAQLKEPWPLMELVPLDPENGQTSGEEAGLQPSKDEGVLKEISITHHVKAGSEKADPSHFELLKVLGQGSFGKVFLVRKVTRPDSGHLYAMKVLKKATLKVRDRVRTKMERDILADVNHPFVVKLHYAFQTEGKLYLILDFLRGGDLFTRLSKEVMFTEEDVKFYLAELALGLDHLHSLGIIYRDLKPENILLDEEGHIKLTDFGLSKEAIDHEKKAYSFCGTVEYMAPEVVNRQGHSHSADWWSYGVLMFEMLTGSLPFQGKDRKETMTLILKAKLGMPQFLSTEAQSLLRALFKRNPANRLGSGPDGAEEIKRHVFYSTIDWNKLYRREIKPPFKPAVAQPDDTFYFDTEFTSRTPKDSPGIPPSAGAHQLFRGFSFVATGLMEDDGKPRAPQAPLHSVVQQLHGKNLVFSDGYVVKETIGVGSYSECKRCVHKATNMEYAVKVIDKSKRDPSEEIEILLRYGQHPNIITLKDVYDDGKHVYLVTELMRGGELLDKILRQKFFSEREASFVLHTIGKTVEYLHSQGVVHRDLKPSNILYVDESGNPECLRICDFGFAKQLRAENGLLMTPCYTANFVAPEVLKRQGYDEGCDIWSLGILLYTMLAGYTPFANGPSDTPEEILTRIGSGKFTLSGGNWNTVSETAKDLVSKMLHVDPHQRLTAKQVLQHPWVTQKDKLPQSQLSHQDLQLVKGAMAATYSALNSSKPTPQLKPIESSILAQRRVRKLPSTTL
Serine/threonine-protein kinase SIK1 (Homo sapiens), sequence (P57059 whole entry): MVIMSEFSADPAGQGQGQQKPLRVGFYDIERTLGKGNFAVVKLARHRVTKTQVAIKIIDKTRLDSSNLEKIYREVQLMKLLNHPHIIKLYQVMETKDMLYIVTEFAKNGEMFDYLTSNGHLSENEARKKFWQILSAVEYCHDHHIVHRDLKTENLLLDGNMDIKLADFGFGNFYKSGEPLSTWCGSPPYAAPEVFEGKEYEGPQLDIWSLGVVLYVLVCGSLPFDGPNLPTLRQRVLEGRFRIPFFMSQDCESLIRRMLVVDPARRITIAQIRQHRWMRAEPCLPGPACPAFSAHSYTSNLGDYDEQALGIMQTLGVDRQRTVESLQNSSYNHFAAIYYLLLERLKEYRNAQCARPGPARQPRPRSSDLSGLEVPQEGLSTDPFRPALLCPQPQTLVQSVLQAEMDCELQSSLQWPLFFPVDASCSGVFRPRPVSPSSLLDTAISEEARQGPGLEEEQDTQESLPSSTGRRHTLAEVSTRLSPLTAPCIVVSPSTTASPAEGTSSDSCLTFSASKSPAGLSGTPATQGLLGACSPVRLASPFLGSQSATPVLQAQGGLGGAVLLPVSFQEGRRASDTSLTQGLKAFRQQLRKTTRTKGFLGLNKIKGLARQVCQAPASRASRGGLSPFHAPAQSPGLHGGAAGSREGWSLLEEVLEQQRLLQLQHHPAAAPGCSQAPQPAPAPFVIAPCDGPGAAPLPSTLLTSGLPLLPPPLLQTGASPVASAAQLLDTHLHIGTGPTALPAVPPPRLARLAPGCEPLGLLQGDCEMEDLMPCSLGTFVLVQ
Ribosomal protein S6 kinase alpha-2 (Homo sapiens), sequence (Q15349 whole entry): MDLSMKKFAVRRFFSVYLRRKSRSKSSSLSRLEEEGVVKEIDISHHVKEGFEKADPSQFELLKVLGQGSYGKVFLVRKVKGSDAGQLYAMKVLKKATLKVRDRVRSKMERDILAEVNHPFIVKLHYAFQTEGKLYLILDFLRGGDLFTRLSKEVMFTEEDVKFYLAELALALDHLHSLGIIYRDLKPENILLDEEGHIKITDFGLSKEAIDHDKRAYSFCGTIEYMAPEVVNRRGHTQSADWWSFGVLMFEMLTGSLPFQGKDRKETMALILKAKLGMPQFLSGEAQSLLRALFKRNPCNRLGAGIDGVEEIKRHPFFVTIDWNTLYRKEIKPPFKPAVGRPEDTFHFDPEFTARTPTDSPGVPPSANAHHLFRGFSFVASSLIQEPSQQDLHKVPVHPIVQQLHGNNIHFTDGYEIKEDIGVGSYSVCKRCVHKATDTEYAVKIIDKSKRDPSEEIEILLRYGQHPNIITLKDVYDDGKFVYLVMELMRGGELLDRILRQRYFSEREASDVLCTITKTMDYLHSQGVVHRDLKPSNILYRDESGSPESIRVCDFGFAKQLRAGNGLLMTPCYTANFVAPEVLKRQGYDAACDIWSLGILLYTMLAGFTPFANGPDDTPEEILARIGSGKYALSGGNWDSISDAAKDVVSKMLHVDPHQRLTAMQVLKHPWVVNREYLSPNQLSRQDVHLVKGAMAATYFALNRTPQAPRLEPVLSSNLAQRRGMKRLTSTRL
Mitogen-activated protein kinase 11 (Homo sapiens), sequence (Q15759 whole entry): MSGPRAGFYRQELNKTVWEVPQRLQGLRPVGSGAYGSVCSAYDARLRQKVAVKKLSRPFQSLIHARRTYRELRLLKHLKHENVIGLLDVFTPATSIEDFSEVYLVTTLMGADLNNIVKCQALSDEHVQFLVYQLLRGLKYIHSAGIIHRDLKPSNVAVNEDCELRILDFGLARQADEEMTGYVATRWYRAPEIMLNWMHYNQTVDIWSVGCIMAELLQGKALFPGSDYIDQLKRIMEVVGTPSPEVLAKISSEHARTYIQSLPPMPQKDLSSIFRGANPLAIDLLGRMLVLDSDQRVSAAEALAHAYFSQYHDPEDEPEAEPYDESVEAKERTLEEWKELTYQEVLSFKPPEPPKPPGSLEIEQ

Consider `COc1ccc(COc2ccc(Cc3cnc(N)nc3N)cc2OC)cc1`, for which the residual activity in [1] stood at 131%; in test [2], 109%; in [3], 64%; in test [4] it was 64%; in test [5] it was 71%; in test [6], 110%. The residual activity amounted to 116% in [7], 99% in test [8] and 108% in test [9].

Turning to `O=C(Nc1nc2ccccc2n1CCN1CCOCC1)c1cccc([N+](=O)[O-])c1`, the residual activity was 104% in test [3]; 83% in test [4]; 108% in test [6]; 80% in [7]; 109% in test [10]; 87% in [11]. Further, the residual activity came out at 108% in test [9], 75% in test [12] and 70% in test [13].

As to `CCCCc1c(-c2ccc(O)cc2)[nH]c2nccnc12`, the residual activity amounted to 42% in [3]; 29% in [4]; 68% in [14]; 44% in test [5]; 86% in test [6]; 84% in test [7]. The residual activity in test [15] is 100%; in test [8] it was 88%; in test [10] it was 98%; in test [11], 88%; in test [9], 92%; in test [12], 90%. For the same compound, the results for the residual activity in [16] and in [13] were 75% and 69%, respectively.

On to `COc1cc2ncnc(Nc3cccc(Cl)c3)c2cc1OC`, for which the residual activity in [3] came out at 102%; in test [4] it was 59%; in test [14], 87%; in [5] it was 47%; in [6] it was 123%; in test [7] it was 64%. The residual activity stood at 56% in test [15]; 25% in test [8]; 45% in [17]; 118% in test [10]; 109% in test [11]; 89% in [18]. Besides, the residual activity is 113% in test [19], 77% in [9], 70% in [12] and 84% in test [13].

As to `Nc1nccc(-c2c(-c3ccc(F)cc3)ncn2C2CCNCC2)n1`, the residual activity worked out at 54% in [3]; 36% in [4]; 83% in [14]; 50% in test [5]; 70% in [7]; 75% in test [16]. Moreover, the residual activity in test [13] turned out to be 132%.

`CC(C)(C)c1nc2c3ccc(F)cc3c3c(=O)[nH]ccc3c2[nH]1`: the residual activity was found to be 65% in test [1]; 55% in test [2]; 25% in test [14]; 7% in test [5]; 42% in test [6]; 37% in [7]. The residual activity turned out to be 73% in [15]; 69% in test [8]; 62% in [20]; 69% in test [17]; 63% in [18]; 68% in [19]. For the same compound, the residual activity in test [9] was determined as 63%; in test [12] it was 55%; in [13], 31%.

As for `O=c1c(-c2ccc(F)cc2)c(-c2ccncc2)[nH]n1-c1ccc(Cl)cc1`, the residual activity in test [15] was 3%; in test [8] it was 0%; in test [20], 23%; in test [17] it was 5%; in [19] it was 101%; in test [13] it was 141%.

As to `CCOc1nc(NC(=O)Cc2cc(OC)ccc2OC)cc(N)c1C#N`, the residual activity came out at 71% in test [5], 79% in test [18] and 100% in [19].

For the compound `CN([C@@H](Cc1ccc(OS(=O)(=O)c2cccc3cnccc23)cc1)C(=O)N1CCN(c2ccccc2)CC1)S(=O)(=O)c1cccc2cnccc12`, the residual activity in test [14] is 99%; in [5] it was 99%; in test [20] it was 113%; in [10] it was 81%; in test [18] it was 123%; in test [16], 83%.

For `NCCNc1ncc(C(N)=O)c(Nc2cccc(C(F)(F)F)c2)n1`, the residual activity turned out to be 116% in test [1]; 59% in test [2]; 35% in test [4]; 82% in [14]; 29% in test [5]; 104% in test [17]. Also, the residual activity in [10] is 114%; in test [11] it was 101%; in test [18], 81%; in test [19], 129%; in [9], 82%; in test [12], 78%. Moreover, the residual activity in test [16] was found to be 66%; in test [13], 63%.

On to `N#C/C(=C1/Nc2ccccc2S1)c1ccnc(NCCc2cccnc2)n1`, for which the residual activity is 63% in test [6]; 63% in test [7]; 76% in test [15]; 41% in test [8]; 78% in test [10]; 48% in test [11]. In addition, the residual activity in test [13] was determined as 146%.

As to `CC(C)N(CCC(=O)c1ccc2ccccc2c1)Cc1ccccc1`, the residual activity was 54% in test [3]; 52% in test [4]; 81% in test [15]; 79% in test [8]; 78% in [18]; 100% in [19]. In addition, the values for the residual activity in [16] and in test [13] were 85% and 79%, respectively.

Consider `COc1ccc(Cl)cc1NC(=O)Nc1cc(C)nc2ccccc12`, for which the residual activity in test [15] stood at 82%; in [8], 91%; in test [18] it was 80%; in [19] it was 73%; in test [16], 78%; in test [13], 93%.

`N#C/C(=C\c1ccc(O)c(O)c1)C(=O)NCc1ccccc1`: the residual activity in [2] came out at 102%; in test [3], 67%; in test [4] it was 45%; in test [14], 122%; in test [15], 72%; in [8], 102%. The residual activity in test [10] was determined as 125%; in test [18], 79%; in test [19], 32%; in test [9], 61%; in [12], 17%; in test [16] it was 73%. Besides, the residual activity in test [13] was 88%.

`O=C(Nc1ccc(Cl)cc1)c1ccccc1NCc1ccncc1`: the values for the residual activity in [1], in test [19] and in test [12] were 129%, 128% and 72%, respectively.

In the case of `O=C1Cc2c([nH]c3ccc([N+](=O)[O-])cc23)-c2ccccc2N1`, the residual activity worked out at 56% in [3]; 34% in test [4]; 38% in test [14]; 22% in [5]; 64% in test [6]; 38% in [7]. The residual activity in test [20] was determined as 100%; in test [17], 103%; in [9], 65%; in [12], 68%; in test [13], 100%.

On to `O=C1Cc2c([nH]c3ccc(Br)cc23)-c2ccccc2N1`, for which the residual activity in [1] came out at 78%; in [2] it was 77%; in test [14], 12%; in [5] it was 9%; in [20], 98%; in [17], 89%. Moreover, the residual activity in test [10] is 98%; in test [11], 68%; in test [18] it was 95%; in test [19] it was 81%; in [9], 99%; in test [12] it was 74%. For the same compound, the residual activity in test [16] is 83%; in test [13], 91%.
